Test results published in PubChem BioAssay (Tox21).
Results filed as inconclusive are left out. Unmarked numbers belong to inactive results. Calls of active or inactive are those of the source. Calls follow the shape of the dose curve; as a rule, active = well fitted cell-killing curve with a large enough effect in the repeat runs; inconclusive = weak or mixed curves, or effect the other way; inactive = no such curve, though single readings can be large or run the other way.

test: qHTS assay to identify small molecule agonists of the estrogen receptor alpha (ER-alpha) signaling pathway in the presence of an antagonist - cell viability counter screen (AID 1259386); settings: VM7Luc4E2 viability, CellTiter-Fluor fluorescence, 22 h; series mostly up to 92.4 µM; activity change, negative = cytotoxicity: at the top concentration;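 also: cells exposed to compounds for 22 h at 37 °C before the viability read; nearly all actives have a fitted effect of over 30% in size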
Description: National Center for Advancing Translational Sciences [NCATS]
NIH Chemical Genomics Center [NCGC]
U.S. Environmental Protection Agency [EPA]
National Institutes of Environmental Health Sciences [NIEHS]
National Toxicology Program [NTP]
U.S. Food and Drug Administration [FDA]
Estrogen receptor (ER), a member of nuclear hormone receptor plays an important role in development, metabolic homeostasis and reproduction. Two subtypes of ER, ER-alpha and ER-beta, have similar expression patterns with some uniqueness in both types. Endocrine disrupting chemicals (EDCs) and their interactions with steroid hormone receptors like ER causes disruption of normal endocrine function. Therefore, it is important to understand the effect of environmental chemicals in ER signaling pathway. For identifying ER agonists, VM7Luc4E2 cell line has been used in the current assay.
VM7Luc4E2 cell line (provided by Denison MS, University of California) endogenously expresses full-length ER-alpha and is stably transfected with a plasmid containing four estrogen responsive elements (ERE) upstream of a luciferase reporter gene. This current screening for measuring luciferase reporter gene activity using VM7Luc4E2 cells against Tox21 10K library collection is a confirmation study on agonist mode screening in presence of ER-antagonist (ICI-182,780) at 10.0nM final concentration. The cytotoxicity of the compounds was tested in parallel by measuring the cell viability using CellTiter-Fluor assay system (Promega, Madison, WI) in the same wells.
Tox21 Assay Protocol Summary:
VM7Luc4E2 cells were cultured in phenol red free assay medium containing 10% charcoal stripped FBS for 5 days prior to the assay. The cells were dispensed at 4,000 cells in 4uL of assay medium per well into white wall/solid-bottom 1536-well plates (Corning Life Sciences, Corning, NY) using a Multidrop Combi (Thermo Fisher Scientific Inc., Waltham, MA) dispenser. After the assay plates were incubated at 37C and 5% CO2 for 24hr, 1uL of 10.0nM (final concentration) ICI-182,780 or assay buffer was added using two separate tips of Flying Reagent Dispenser (FRD, Aurora Discovery, San Diego, CA). Then 23nL of compounds dissolved in DMSO at 15 concentrations and positive controls or DMSO only was transferred to the assay plates by a Pintool station (Wako, San Diego, CA). The assay plates were incubated at 37C and 5% CO2 for 22hr. After 21hr incubation at 37C, 1uL/well CellTiter-Fluor reagent (Promega Corporation, Madison, WI) was added to each well using FRD and after 1hr incubation at 37C and 5% CO2, the fluorescence signal was measured on ViewLux plate reader (PerkinElmer, Shelton, CT).
% is scaled to controls: 0 for no effect and ±100 for the full control effect; potency is read from the fitted curve at half-maximal effect.

| Structure (SMILES) | Potency | activity change, negative = cytotoxicity |
| --- | --- | --- |
| c1ccc(C[P+](c2ccccc2)(c2ccccc2)c2ccccc2)cc1 | 27.3 µM (active) | – |
| CO[Si](OC)(c1ccccc1)c1ccccc1 | – | 0.751% |
| CCCCCCCCCCCCCCCCCCNC(=O)OC1CCN(C(=O)OC[C@H](COC(=O)N(Cc2cccc[n+]2CC)C(=O)c2ccccc2OC)OC)CC1 | 26.6 µM (active) | – |
| C/C(=N\[Si](C)(C)C)O[Si](C)(C)C | – | 0.164% |
| Clc1ccc2c(Cl)ccnc2c1 | – | 0.43% |
| C=CC(C)(C)O | – | 4.39% |
| Nc1ccc(F)c([N+](=O)[O-])c1 | – | -3.58% |
| CCCCCCCCc1ccc(Nc2ccc(CCCCCCCC)cc2)cc1 | – | 0.458% [at 42.5 µM] |
| NC(=O)c1ccccc1Cl | – | -2.72% |
| C1=CCCC1 | – | -0.804% |
| Cc1cc(C)c(O)c(C(C)(C)C)c1 | – | -3.31% |
| COc1cc([C@@H]2c3cc4c(cc3[C@@H](O[C@@H]3O[C@@H]5CO[C@@H](C)O[C@H]5[C@H](O)[C@H]3O)[C@H]3COC(=O)[C@H]23)OCO4)cc(OC)c1O | – | -0.708% |
| CC(Cc1ccc(O)c(O)c1)C(C)Cc1ccc(O)c(O)c1 (stereo not given) | – | -12.2% |
| COc1c(Br)cc(Br)c(C)c1Br | – | 2.45% |
| O=C1OCc2ccccc21 | – | -1.63% |
| CC/C=C(\C)C=O | – | 3.65% |
| CC(C)=CCC[C@H](C)CC=O | – | 6% |
| Cc1c[nH]c(=O)[nH]c1=O | – | -0.384% |
| CCC(C)(C)c1ccc(CC(C)CN2C[C@@H](C)O[C@@H](C)C2)cc1 (stereo not given in full) | – | -1.17% [at 42.5 µM] |
| Cc1ccc(S(=O)(=O)C(I)I)cc1 | 68.6 µM (active) | – |

| Structure (SMILES) | Potency | activity change, negative = cytotoxicity |
| --- | --- | --- |
| [Cl][Sc]([Cl])[Cl] | – | 0.929% |
| CCCCCCCCCCCC(=O)Cl | – | 3.01% |
| CCOC(=O)OC(=O)OCC | – | 0.748% |
| Cc1ccc(C2OC[C@@H]3OC(c4ccc(C)cc4)O[C@H]([C@H](O)CO)[C@@H]3O2)cc1 (stereo not given in full) | – | 1.89% |
| O=[N+]([O-])c1ccc(O)c2ncccc12 | 11.9 µM (active) | – |
| NCc1ccco1 | – | -6.26% |
| CCCCCCCCCCCCN1CCCC1=O | – | -1.32% |
| COC(=O)c1ccc([N+](=O)[O-])cc1 | – | -1.12% |
| O[Si](c1ccccc1)(c1ccccc1)c1ccccc1 | – | 1.03% |
| COc1cc(OC)nc(NC(=O)NS(=O)(=O)Nc2ccccc2C(=O)N(C)C)n1 | – | -0.0353% |
| Brc1cc(Br)cc(Br)c1 | – | 0.425% |
| Cc1cccc(C)c1C | – | 0.482% |
| CCn1c2ccccc2c2ccccc21 | – | 2.73% |
| CCSCC | – | -2.66% |
| CCC(O)CO (stereo not given) | – | 3.17% |
| CSc1nnc(C(C)(C)C)c(=O)[nH]1 | – | 0.705% |
| CCCCCCCC/C=C\CCCCCCCC(=O)N(CCO)CCO | – | -4.34% |
| COc1cccc(-c2ccc(/C=C\CN3CCCCCC3)cc2Cl)c1 | – | -0.471% |
| CCC1(C)C(=O)N(Cl)C(=O)N1Cl (stereo not given) | – | 0.654% |
| SC1CCCCC1 | – | 0.925% |
